# BioA inh: blocks M. tuberculosis BioA enzyme activity; purified M. tuberculosis BioA enzyme, plate reader; inhibition, % at 9.99 µM; 360,000 compounds, 0.096% hits; in the data active means inhibition above about 40%
# Vc quorum ag-1: inducers of Vibrio cholerae quorum light production without autoinducers | V. cholerae BH1578 lux reporter, luminescence, 6 h | activation, % at 18.7 µM | 350,000 compounds, 0.16% hits | AID 588436; in the data active means activation mostly above about 9.7%, no sharp cut-off
# Yp Topo-I inh: Y. pestis Topo-I inhibition via cleavage products; Y. pestis Topo-I cleavage product accumulation, plate reader; 360,000 compounds, 0.064% hits; activity, % at 10 µM; AID 504884; in the data active means activity above about 50%, passing the limit was not always enough
# DUSP3 inh: blocks human VHR1 dual specificity phosphatase. 290,000 compounds, 0.52% hits. recombinant VHR phosphatase, pNPP absorbance. AID 1654. inhibition, % at 13.3 µM. P51452; in the data active means inhibition above about 50%
# TcdB inh: blocks C. difficile toxin B glycohydrolase activity. AID 652162. inhibition, % at 9.99 µM. P18177. 350,000 compounds, 0.24% hits. TcdB glycohydrolase enzymatic assay, plate reader; in the data active means inhibition above about 10%
# PfHsp40 yeast: compounds rescuing yeast from Plasmodium falciparum HSP40 toxicity | S. cerevisiae expressing PfHsp40, growth rescue, ATP luminescence | growth rescue, % at 12.5 µM | 340,000 compounds, 0.68% hits; in the data active means growth rescue above about 28%, passing the limit was not always enough;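 further: yeast W303a lacking pdr1 and pdr3 grown in galactose medium; growth measured after three days at 30 °C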
# Vc quorum ag-2: quorum light induction in BH1578 reporter strain; shares compounds with Vc quorum ag-1; 620 tested, under 10 active; activation, % at 50 µM; V. cholerae BH1578 lux reporter, luminescence, 6 h; call rule not given here
# Numbers without * were called inactive; i = inactive; ? = inconclusive; . = no result shown; + = active, no number. Sampled rows, rich in hits. Any-hit rate of the full collection: about 1.2%.
SMILES,BioA inh,Vc quorum ag-1,Yp Topo-I inh,DUSP3 inh,TcdB inh,PfHsp40 yeast,Vc quorum ag-2
C[C@@H]1CN([C@H](C)CO)C(=O)c2cccc(NC(=O)c3cnccn3)c2O[C@@H]1CN(C)S(=O)(=O)c1ccc(Cl)cc1,-1,.,.,.,.,.,.
COc1ccc(C(CC(=O)N2CCCC(C)C2)c2c(OC)cc(OC)c3ccc(=O)oc23)cc1 (stereo not drawn),-1,-1,8,10,.,0,.
COCCN(C(=O)C1CCC1)c1nnc(-c2cccnc2)s1,-3,14,7,-18,.,-1,0
COc1cc(SC)ccc1C(=O)OCC(=O)NCC(C)C,.,67*,0,18,1,0,430
O=C(Nc1cccc(Cl)c1)Nc1ccc(Cl)cn1,1,32*,1,0,.,-1,-1
C[C@H](CO)N1C[C@H](C)[C@@H](CN(C)Cc2cccc(C(=O)O)c2)OCc2cn(nn2)CCCC1=O,-3,.,.,.,-1,.,.
CNC(=O)C[C@@H]1CC[C@H]2[C@@H](COc3ccc(NS(=O)(=O)c4ccccc4C)cc3C(=O)N2C)O1,0,.,.,.,8,.,.
O=C(COC(=O)CNC(=O)c1ccco1)NCCN1C(=O)CSC1=O,-2,12,0,12,.,-1,2
CCCCN(Cc1nc2ccccc2c(=O)[nH]1)C(=O)CN1C(=O)NC2(CCCCC2)C1=O,1,110*,5,.,0,?,4
O=C(CCn1c2c(c3ccccc31)CCCC2)NNC(=O)c1ccc([N+](=O)[O-])cc1,.,0,-11,16,0,1,.
CC(=O)c1ccc2c(c1)C1C(Cl)C(Sc3ccccc3[N+](=O)[O-])CC1C(C(=O)O)N2 (stereo not drawn),.,0,-28,13,.,2,.
Cc1noc(C)c1S(=O)(=O)N1CCCC(C(=O)NCCC2=CCCCC2)C1 (stereo not drawn),0,20*,1,14,.,-1,2
CCCCn1c(N)c(N(CC)C(=O)c2ccncc2)c(=O)[nH]c1=O,1,1,1,.,1,0,.
O=c1[nH]c(SCc2ccccc2Cl)nc2c1CCCC2,-1,i,5,2,.,0,.
Cc1ccnc(SCC(=O)N2CCN(c3ccccc3)CC2)n1,14,i,1,18,.,1,.
CC(=O)c1ccc(S(=O)(=O)Nc2cccc(-c3ccc4nncn4n3)c2)cc1,0,23*,-7,25,.,-1,0
CCN(CC(=O)Nc1ccccc1C(F)(F)F)C(=O)CN1C(=O)NC(C)(c2ccc3ccccc3c2)C1=O (stereo not drawn),-1,21*,16,.,3,1,0
CCOC(=O)c1c(C)[nH]c(N=Nc2cccc(C)c2)c1C,-1,2,1,-2,.,8,.
O=C(CN1C(=O)COc2ccccc21)c1ccc(Cl)cc1,2,17*,-7,25,.,0,1
C[C@@H]1CN([C@@H](C)CO)C(=O)c2cc(-c3ccccc3F)cnc2O[C@@H]1CN(C)C(=O)NC1CCCCC1,0,.,.,.,0,.,.
CCCN(CC1CCCO1)C(=O)c1cc(COc2cccc(OC)c2)on1 (stereo not drawn),1,.,20,0,1,11,.
CCN(CC)c1ccc(CNc2nnnn2C)cc1,1,+,-7,40,-3,0,i
CN1C(=O)C(=Cc2ccccc2OCc2ccccc2Cl)C(=O)N(C)C1=O,.,i,-5,0,.,0,.
COC(=O)c1cc(C(=O)OCC(=O)c2ccc3c(c2)NC(=O)CO3)cc([N+](=O)[O-])c1,-3,14,-4,.,2,-1,10
CCCOC(=O)c1ccc(NC(=O)CCC(=O)OCC)cc1,2,12,2,-11,.,0,0
SMILES,BioA inh,Vc quorum ag-1,Yp Topo-I inh,DUSP3 inh,TcdB inh,PfHsp40 yeast,Vc quorum ag-2
O=C(O)c1ccccc1NSc1ccccc1[N+](=O)[O-],.,-1,-8,18,1,0,.
C[C@@H]1CCCCO[C@H](CN(C)C(=O)NC2CCCCC2)[C@H](C)CN([C@H](C)CO)C(=O)c2cc(N(C)C)ccc2O1,1,.,.,.,-19,.,.
Cc1ccccc1NC(=O)Cc1nc(COC(=O)c2ccccn2)cs1,1,14,3,.,1,-1,0
CCOC(=O)C(=O)/C(=C\N(C)C)c1onc(-c2ccccc2)c1C(=O)OC,.,i,-5,-5,.,2,.
O=C(CCc1nc(-c2ccccc2)no1)N1CCCC1,2,313*,-8,4,.,0,565
CCC(=O)c1ccc(OCC(=O)O)cc1,.,-2,-1,-18,.,0,.
CC(=O)c1c(O)n(-c2cccc(Cl)c2)c(=O)[nH]c1=O (tested in a mixture with another compound),.,0,1,4,-1,0,.
COc1cc(C(C)=O)ccc1OCC(=O)Nc1cc(Cl)ccc1-n1cncn1,-1,19,2,.,-1,0,0
CCC(=O)c1ccc(N2CCCC2)c(F)c1,-2,1,1,4,.,-1,.
CCCC(=O)Nc1ccc(Cl)c(NC(=S)NC(=O)c2cc3ccccc3o2)c1,-2,0,12,10,0,0,.
CC(C)CC(=O)Nc1cc2c3c(c1)CCN3C(=O)CC2,-1,-1,-4,2,2,-2,.
CCOC(=O)c1c(NC(=O)c2cccs2)sc(C)c1CC,-1,114*,10,14,.,3,1
Cc1nc2ccc(Cl)cc2c(=O)n1-c1ccc([N+](=O)[O-])cc1,2,0,-3,2,2,0,.
COC(=O)Cn1nc(-c2ccccc2)c2ccccc21,0,12,11,-5,.,0,0
Cc1ccc(C2=NS(=O)(=O)N(C)C(C(=O)Nc3ccc4c(c3)OCO4)=C2)cc1,-4,0,-8,25,0,-1,.
Cc1ccc(Cc2c(-c3ccc(Cl)cc3)nc3ccc(Cl)cn23)cc1,-1,-1,20,.,-2,.,.
CCOC(=O)C1CCCN(Cc2cccc(Cl)c2)C1 (stereo not drawn),0,12,4,4,.,1,0
O=C(O)C1=NN(c2ccccc2)C(=O)C1,.,-3,3,9,1,7,.
Cc1ccc(NC(=S)NCCc2c[nH]c3ccccc23)cc1,2,17*,-11,5,.,-1,0
CC(=O)NCCCc1nc2ccccc2n1Cc1ccccc1C,8,i,4,0,.,-1,.
COCCNC(=O)c1cnn2c1NC(c1ccco1)CC2C(F)(F)F (stereo not drawn),-2,17*,-1,13,.,-2,0
CO[C@@H]1CN(C)C(=O)c2ccc(NS(C)(=O)=O)cc2OC[C@@H](C)N(Cc2ccccn2)C[C@@H]1C,-1,.,.,.,.,.,.
CC(C)Oc1ccc(OCCCN2CCCCCC2)cc1,-1,14,2,19,.,0,0
CCOC(=O)c1nn(-c2ccc3c(c2)OCCO3)cc1O,2,i,7,13,1,0,.
